Some test systems named below: HCT-15 colon; HT29 colon; SNB-75 CNS; SNB-19 CNS; PC-3 prostate; SK-MEL-5 melanoma; UACC-62 melanoma; LOX IMVI melanoma; SK-MEL-28 melanoma; U251 CNS.
Holding throughout (experiment): NCI-60 one-dose screen, 48 h (100 = growth as untreated, 0 = no growth, -100 = all killed)
Holding throughout (conditions): 10 µM

The structures appear in SMILES notation. This is part of a sample that, as a whole, favours compounds with a hit. Of some 83,000 tested, about 20% had one in any assay.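 Activity criterion: percent growth below 10, measured after cells in 96-well plates were exposed to a single compound concentration for 48 hours.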 Unmarked numbers belong to inactive results. Active and inactive are the calls of the source.

With `COc1ccc(-c2nc(-c3nc4ccc(C)cc4[nH]3)c3ccccn23)cc1`, the growth in the test with HCT-15 colon was 33.7%; in the test with HT29 colon, 21.9%; with SNB-75 CNS, 66.6%; with SNB-19 CNS, 55.3%; in the test with PC-3 prostate it was 25.3%; in the test with SK-MEL-5 melanoma it was 39.9%. The growth is 47% with UACC-62 melanoma, 46% with LOX IMVI melanoma and 84.6% with SK-MEL-28 melanoma.
As to `N#CN1CC[C@H](C(=O)Nc2ncc(-c3ccncc3)s2)C1`, the growth in the test with HCT-15 colon was 2.59% (active); in the test on HT29 colon it was -39.9% (active); in the test with SNB-75 CNS it was -37.5% (active); with SNB-19 CNS it was 9.6% (active); with PC-3 prostate, 5.04% (active); with SK-MEL-5 melanoma, -17.1% (active). Moreover, the figures for the growth in the test with UACC-62 melanoma, in the test with LOX IMVI melanoma and with SK-MEL-28 melanoma were -26.9% (active), 2.09% (active) and 5.92% (active), respectively.
As to `O=C1/C(=C/c2ccc([N+](=O)[O-])s2)Oc2ccc(Cl)cc21`, the growth in the test on HCT-15 colon is -40% (active); in the test on HT29 colon it was -36.1% (active); with SNB-75 CNS it was -15% (active); with SNB-19 CNS, 7.13% (active); with PC-3 prostate it was -48% (active); in the test on SK-MEL-5 melanoma, -88.7% (active). Further, the growth is -82.4% (active) in the test on UACC-62 melanoma, -70.1% (active) in the test with LOX IMVI melanoma and -56.8% (active) in the test with SK-MEL-28 melanoma.
Take `N#Cc1c(-c2ccccc2)nc(SCC(=O)N2CCOCC2)[nH]c1=O`: the growth in the test with HCT-15 colon was 103%; in the test with HT29 colon, 106%; in the test on SNB-75 CNS, 61.4%; with SNB-19 CNS it was 111%; in the test on PC-3 prostate, 98.1%; in the test on SK-MEL-5 melanoma, 102%. Besides, the growth in the test with UACC-62 melanoma is 100%; with LOX IMVI melanoma, 91.9%; in the test on SK-MEL-28 melanoma it was 114%.
For the compound `CCN1CCN(c2nc(NNC(=O)c3cccc(OC)c3)nc(N3CCN(C(c4ccccc4)c4ccccc4)CC3)n2)CC1`, the growth in the test with HCT-15 colon is 15.4%; in the test with SNB-75 CNS it was 61.9%; in the test on SNB-19 CNS, 78.1%; in the test with U251 CNS it was 41.8%; with PC-3 prostate, 41.9%; in the test on SK-MEL-5 melanoma, 53.5%. In addition, the growth with UACC-62 melanoma was 73.5%; with LOX IMVI melanoma, 7.34% (active); in the test with SK-MEL-28 melanoma, 63.2%.
As for `S=C(Cc1ccc(-c2ccccc2)cc1)N1CCOCC1`, the growth in the test on HCT-15 colon is 104%; in the test with SNB-75 CNS, 83.1%; with SNB-19 CNS, 110%; with U251 CNS, 96.6%; in the test on PC-3 prostate, 76.7%; in the test on SK-MEL-5 melanoma, 92.9%. Further, the results for the growth in the test with UACC-62 melanoma, with LOX IMVI melanoma and in the test on SK-MEL-28 melanoma were 87.2%, 92% and 106%, respectively.
Take `CCCCCCCCCCCC(c1ccccc1)N(C)C` (centres undefined): the growth with HCT-15 colon was 95.6%; in the test with SNB-75 CNS, 89.5%; in the test with SNB-19 CNS it was 95.1%; with U251 CNS, 95.6%; with PC-3 prostate it was 78.1%; in the test with SK-MEL-5 melanoma, 97%. The values for the growth in the test with UACC-62 melanoma, with LOX IMVI melanoma and with SK-MEL-28 melanoma were 94.9%, 92.7% and 99%, respectively.
As for `O=C(Nc1cccc(-c2nc3ccccc3[nH]2)c1)c1cccc(NC(=O)c2ccco2)c1`, the growth is 50.9% in the test with HCT-15 colon; 72.2% in the test with SNB-75 CNS; 89.4% in the test with SNB-19 CNS; 61.8% in the test with U251 CNS; 68.5% in the test on PC-3 prostate; 43.4% in the test with SK-MEL-5 melanoma. Further, the growth was -71.7% (active) in the test on UACC-62 melanoma, 41.8% in the test on LOX IMVI melanoma and 30.3% with SK-MEL-28 melanoma.
With `Cc1cc(C)c2c(Nc3ncnc4c3sc3nc(C)cc(C)c34)n[nH]c2n1`, the growth in the test with HCT-15 colon was 93.2%; in the test on SNB-75 CNS, 94.4%; with SNB-19 CNS, 95.8%; in the test with U251 CNS, 99.4%; with PC-3 prostate it was 88.4%; with SK-MEL-5 melanoma, 99.1%. Besides, the growth in the test with UACC-62 melanoma is 95.4%; in the test on SK-MEL-28 melanoma, 94.5%.
On to `CN(C)c1ccc2c(c1)OC(N)=C(C#N)C2c1ccc2c(c1)CCO2` (centres undefined), for which the growth in the test with HCT-15 colon was 18%; with SNB-75 CNS it was 40.8%; with SNB-19 CNS, 31.4%; with U251 CNS it was 21.7%; with PC-3 prostate, 24.1%; in the test on SK-MEL-5 melanoma, 10.3%. For the same compound, the values for the growth with UACC-62 melanoma, in the test with LOX IMVI melanoma and in the test with SK-MEL-28 melanoma were 34.8%, 29% and 57.6%, respectively.
On to `O=C(/C=C/c1nnc2n(Cc3ccccc3)c(=O)c3c4c(sc3n12)CCCC4)c1ccccc1`, for which the growth in the test on HCT-15 colon was 88%; in the test on SNB-75 CNS, 116%; with SNB-19 CNS it was 99.4%; in the test on U251 CNS, 40.6%; in the test with PC-3 prostate, 105%; in the test on SK-MEL-5 melanoma, 111%. Moreover, the figures for the growth with UACC-62 melanoma, with LOX IMVI melanoma and with SK-MEL-28 melanoma were 99.6%, 84.7% and 119%, respectively.
On to `Cc1ccc2nc(-c3ccc(OCC(=O)N=Nc4c(O)[nH]c5ccccc45)cc3)[nH]c2c1`, for which the growth with HCT-15 colon was 86.3%; in the test with SNB-75 CNS it was 109%; in the test on SNB-19 CNS it was 50%; in the test with U251 CNS, 6.05% (active); in the test with PC-3 prostate, 7.33% (active); with SK-MEL-5 melanoma, 94.3%. Moreover, the growth with UACC-62 melanoma is 96.5%; with LOX IMVI melanoma, 39%; in the test on SK-MEL-28 melanoma, 102%.
As for `CCCCCCCC/C=C/CCCCCCCCC1=NCCN1CCO`, the growth with HCT-15 colon is 59.2%; in the test on SNB-75 CNS, 57.3%; in the test with SNB-19 CNS, 92.8%; with U251 CNS, 54.1%; in the test on PC-3 prostate it was 46.2%; with SK-MEL-5 melanoma, 85.6%. The growth was 90.5% with UACC-62 melanoma, -7.51% (active) in the test on LOX IMVI melanoma and 90.5% in the test on SK-MEL-28 melanoma.
As for `Cc1cc(Nc2cccc(F)c2)nc(NCc2ccccc2)n1`, the growth was 15.6% in the test on HCT-15 colon; 50.5% in the test on SNB-75 CNS; 29.4% in the test with SNB-19 CNS; 11.7% with U251 CNS; 1.49% (active) with PC-3 prostate; 33.9% in the test on SK-MEL-5 melanoma. In addition, the results for the growth in the test with UACC-62 melanoma, in the test on LOX IMVI melanoma and with SK-MEL-28 melanoma were 16.7%, 18.2% and 43.9%, respectively.
For the compound `COc1ccc(-c2cn[nH]c2-c2cc(OC)c(OC)c(OC)c2)cc1`, the growth was 3.22% (active) with HT29 colon; 44.7% in the test with SNB-75 CNS; 45.5% with SNB-19 CNS; 16.2% with U251 CNS; 14.1% with PC-3 prostate; -17.1% (active) in the test with SK-MEL-5 melanoma. Further, the growth was 38% with UACC-62 melanoma, 27.3% with LOX IMVI melanoma and 43.6% with SK-MEL-28 melanoma.

Values taken from PubChem BioAssay (NCI).
